Compounds without any hit were thinned out: in the full panel of roughly 83,000, 20% have a hit.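 Cells were grown in 96-well plates and exposed to the test compound at a single concentration for 48 hours; results are reported as percent growth, with values below 10 considered active.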 A number with no mark means an inactive call. Calls of active or inactive are those of the source.

The assay concerns MDA-MB-435 melanoma. Nature of the assay: NCI-60 one-dose screen, 48 h (100 = growth as untreated, 0 = no growth, -100 = all killed). Conditions: 10 µM unless noted.
With `Cn1cc(C2=C(c3cn(C4CCN(Cc5ccccn5)CC4)c4ccccc34)C(=O)NC2=O)c2ccccc21`, the growth was 47.6%.

Take `O=C1OCCC1Br` (centres undefined): the growth is 103%.

As for `CC(CO)NC1CCCCC1` (centres undefined), the growth is 112%.

Take `CC[C@H](C)[C@H](NC(=O)C12CC(NC(C)=O)(C1)C2)C(=O)N(C)[C@H](C[C@@H](OC(C)=O)c1nc(C(=O)N[C@@H](Cc2ccccc2)C[C@H](C)C(=O)OC)cs1)C(C)C`: the growth is -59% (active).

As for `CC[C@H](C)[C@H](NC(=O)NC(C)(C)C)C(=O)N(C)[C@H](C[C@@H](OC(C)=O)c1nc(C(=O)N[C@@H](Cc2ccccc2)C[C@H](C)C(=O)OC)cs1)C(C)C`, the growth is -44.9% (active).

As for `ClCCN(CCCl)Cc1ccc(Nc2ccnc3cc(Cl)ccc23)cc1`, the growth is 39.6%.

On to `O=C(N/N=C\c1ccc(N(CCCl)CCCl)cc1)c1cccc([N+](=O)[O-])c1`, for which the growth is 105%.

Regarding `O=[N+]([O-])c1c(Br)sc(Br)c1[N+](=O)[O-]`, the growth was 17.5%.

For the compound `CC12CC(=O)C3(SC#N)C(CCC4=CC(=O)CCC43C)C1CCC2=O` (centres undefined), the growth is 70.9%.

As for `CCn1c2ccccc2c2cc(C(=O)c3ccc(C)c4ccccc34)ccc21`, the growth is -34.1% (active).

For the compound `COc1ccc([As]=[As]c2ccc(OC)c(NCS(=O)(=O)O)c2)cc1NCS(=O)(=O)O` (centres undefined), the growth was 48.8%.

For the compound `NC1CC2CCCCC2CC1(O)c1ccccc1` (centres undefined), the growth was 105%.

`N/C(=N/N=C/c1ccncc1)N[N+](=O)[O-]`: the growth is 105%.

For the compound `O=C1CCC2(O)[C@@H]3Cc4ccc(O)c5c4[C@]2(CCN3Cc2ccoc2)C1O5` (some centres undefined), the growth is 105%.

The record behind these values is PubChem BioAssay (NCI).
